In PubChem BioAssay (NCI):
About 83,000 compounds went through this panel and 20% of them were active in at least one assay; those are over-represented in the sample as a whole.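 The test compound was applied at a single concentration to cells in 96-well plates for 48 hours, and percent growth was recorded.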 Values without a mark were called inactive. The source made the active and inactive calls. The calls were made as follows: active = growth percent below 10; inactive = the rest.

Assays:
Assay in all cases: NCI-60 one-dose screen, 48 h (100 = growth as untreated, 0 = no growth, -100 = all killed)
Conditions in all cases: 10 µM unless noted
[1] = tested on: SR leukemia
[2] = tested on: RPMI-8226 leukemia
[3] = tested on: OVCAR-8 ovarian
[4] = tested on: OVCAR-4 ovarian
[5] = tested on: SK-OV-3 ovarian
[6] = tested on: IGROV1 ovarian
[7] = tested on: OVCAR-3 ovarian
[8] = tested on: HS 578T breast
[9] = tested on: NCI/ADR-RES ovarian
[10] = tested on: OVCAR-5 ovarian

## c1ccc(CN2C(c3ccccc3)=Nc3ccccc3C2c2c[nH]c3ccccc23)cc1 (centres undefined)
[1]
  growth: -17.8% (active)
[2]
  growth: 4.99% (active)
[3]
  growth: 44.4%
[4]
  growth: 27.1%
[5]
  growth: 71.6%
[6]
  growth: 19.3%
[7]
  growth: 57.6%
[8]
  growth: 52.3%
[9]
  growth: 30.2%

## CC(Cc1ccco1)C(=O)NC(N)=O (centres undefined)
[1]
  growth: 100%
[2]
  growth: 102%
[3]
  growth: 101%
[4]
  growth: 108%
[5]
  growth: 120%
[6]
  growth: 108%
[7]
  growth: 111%
[8]
  growth: 109%
[9]
  growth: 104%

## CC(C)=CCC[C@](C)(O)[C@H]1CC[C@]2(C)[C@@H]1CC[C@@H]1[C@@]3(C)C/C(=C/c4ccc(Br)cc4)C(=O)C(C)(C)[C@@H]3CC[C@]12C
[1]
  growth: 80.7%
[2]
  growth: 71.8%
[3]
  growth: 84.5%
[4]
  growth: 78.5%
[5]
  growth: 96.5%
[6]
  growth: 101%
[7]
  growth: 87.5%
[8]
  growth: 92.2%
[9]
  growth: 98.2%

## COc1ccc2[nH]cc(-c3nc(-c4c[nH]c5ncccc45)cs3)c2c1
[1]
  growth: -7.54% (active)
[2]
  growth: 40.9%
[3]
  growth: 44.8%
[10]
  growth: 81.5%
[5]
  growth: 41.4%
[6]
  growth: 30.7%
[7]
  growth: 50.6%
[8]
  growth: 57.5%
[9]
  growth: 47%

## COC(=O)[C@]12CC[C@@H](C)[C@H](C)[C@@H]1C1=CC[C@@H]3[C@@]4(C)C[C@@H](O)OC[C@](C)(C=O)C4C(=O)C[C@@]3(C)[C@]1(C)CC2 (some centres undefined)
[1]
  growth: -14.3% (active)
[2]
  growth: -19.3% (active)
[3]
  growth: -4.45% (active)
[4]
  growth: 18.5%
[6]
  growth: 14.7%
[7]
  growth: -12% (active)
[8]
  growth: 16.8%
[9]
  growth: 10.9%

## COC(=O)[C@]12CC[C@@H](C)[C@H](C)[C@@H]1C1=CC[C@@H]3[C@@]4(C)CC(=O)[C@H](OC(=O)c5ccco5)[C@@]5(C)COC(=C45)C[C@@]3(C)[C@]1(C)CC2
[1]
  growth: 25.8%
[2]
  growth: 24.4%
[10]
  growth: 69.2%
[4]
  growth: 19.6%
[5]
  growth: 36.1%
[6]
  growth: 53%
[7]
  growth: 43.5%
[8]
  growth: 61.4%
[9]
  growth: 33.3%

## COc1ccc(-c2nc3ccccn3c2-c2nc3ccc(Cl)cc3[nH]2)cc1
[1]
  growth: 70.3%
[2]
  growth: 43.7%
[10]
  growth: 102%
[4]
  growth: 86%
[5]
  growth: 107%
[6]
  growth: 102%
[7]
  growth: 73.9%
[8]
  growth: 93.6%
[9]
  growth: 90.3%

## Nc1nc2c3ccncc3cc(-c3cccc(Cl)c3)c2c2cnccc12
[1]
  growth: 9.04% (active)
[2]
  growth: 5.57% (active)
[3]
  growth: 24.1%
[4]
  growth: 65.6%
[5]
  growth: 61.9%
[6]
  growth: 59%
[7]
  growth: 54.6%
[8]
  growth: 35.5%
[9]
  growth: 30.6%

## COc1ccc2c(c1)C/C(=C\c1cc(-c3ccc4c(c3)OCO4)n[nH]1)C2=O
[1]
  growth: 73.7%
[2]
  growth: 45.8%
[10]
  growth: 98.3%
[4]
  growth: 90.9%
[5]
  growth: 95.6%
[6]
  growth: 99.1%
[7]
  growth: 71.3%
[8]
  growth: 99.4%
[9]
  growth: 109%

## COC(=O)[C@]12CC[C@@H](C(=O)/C=C/c3cccnc3)[C@@H]1[C@H]1CC[C@@H]3[C@@]4(C)C/C(=C/c5cccnc5)C(=O)C(C)(C)[C@@H]4CC[C@@]3(C)[C@]1(C)CC2
[1]
  growth: -14.1% (active)
[2]
  growth: -28.7% (active)
[10]
  growth: -62.7% (active)
[4]
  growth: -39.2% (active)
[5]
  growth: -23.1% (active)
[6]
  growth: -87.9% (active)
[7]
  growth: -93.2% (active)
[8]
  growth: -49.1% (active)
[9]
  growth: -39.4% (active)

## COc1cccc(-c2nn(-c3ccccc3)cc2-c2ccnc(NCCCNS(=O)(=O)c3cccc(F)c3)c2)c1
[1]
  growth: -7.52% (active)
[2]
  growth: 14.3%
[10]
  growth: 61.3%
[4]
  growth: 34%
[5]
  growth: 40.9%
[6]
  growth: 29.6%
[7]
  growth: 46.5%
[8]
  growth: 32%
[9]
  growth: 12.7%

## COc1c(N)c2c(c([N+](=O)[O-])c1OC)C(=O)OC2
[1]
  growth: 91.2%
[2]
  growth: 99.9%
[3]
  growth: 98.1%
[6]
  growth: 105%
[7]
  growth: 105%
[8]
  growth: 109%
[9]
  growth: 114%

## CN1CCN(CCOc2ccc(-c3cnc4c(-c5cccc(F)c5)cnn4c3)cc2)CC1
[1]
  growth: -12.8% (active)
[2]
  growth: 31.7%
[10]
  growth: 84.6%
[4]
  growth: 65.5%
[5]
  growth: 106%
[6]
  growth: 63.8%
[7]
  growth: 56.1%
[8]
  growth: 77.6%
[9]
  growth: 72.8%

## Oc1ccc(CCC2CCCC(CCc3ccc(OCCF)cc3)N2)cc1 (centres undefined)
[1]
  growth: 67.2%
[2]
  growth: 90.8%
[3]
  growth: 93.3%
[4]
  growth: 82.9%
[6]
  growth: 96.2%
[7]
  growth: 107%
[8]
  growth: 97.5%
[9]
  growth: 87.6%

## CC(=O)c1c(C)[nH]c(-c2nc3ccc(N4CCN(C)CC4)cc3[nH]2)c1-c1ccc(OCC2CCOCC2)cc1
[1]
  growth: 28.1%
[2]
  growth: -2.05% (active)
[10]
  growth: 43.8%
[4]
  growth: 35.7%
[5]
  growth: 13.5%
[6]
  growth: 16.2%
[7]
  growth: 30.7%
[8]
  growth: 19.5%
[9]
  growth: 31.7%

## Cc1ccc2oc(=O)cc(-c3sc(N4CCCCC4)nc3-c3ccccc3)c2c1
[1]
  growth: 77.3%
[2]
  growth: 99.9%
[3]
  growth: 98.4%
[4]
  growth: 92.4%
[6]
  growth: 59.9%
[7]
  growth: 97.2%
[8]
  growth: 96.7%
[9]
  growth: 98.4%

## COc1ccc(-n2c(/C=C/c3ccc(O)c(OC)c3)cc(/C=C/c3ccc(O)c(OC)c3)nc2=O)cc1
[1]
  growth: 14.2%
[2]
  growth: 21.4%
[10]
  growth: 112%
[4]
  growth: 62.5%
[5]
  growth: 62.3%
[6]
  growth: 63.5%
[7]
  growth: 41.4%
[8]
  growth: 62.5%
[9]
  growth: 84.3%

## C=C(C)[C@@H]1CC[C@]2(C(=O)N3CCN(CC)CC3)CC[C@]3(C)[C@H](CC[C@@H]4[C@@](C)(CCC(=O)N5CCN(CC)CC5)[C@H](C(=C)C)CC[C@]43C)[C@@H]12
[1]
  growth: 5.68% (active)
[2]
  growth: 22.3%
[10]
  growth: 72.3%
[4]
  growth: 77.4%
[5]
  growth: 95.5%
[6]
  growth: 73.6%
[7]
  growth: 60.5%
[8]
  growth: 80.8%
[9]
  growth: 67.6%

## COc1ccc(C2c3ccccc3NC(=O)N2C2CCN(C)CC2)c(OC)c1 (centres undefined)
[1]
  growth: 41.4%
[2]
  growth: 113%
[10]
  growth: 88.4%
[4]
  growth: 105%
[5]
  growth: 101%
[6]
  growth: 94.3%
[7]
  growth: 110%
[8]
  growth: 92%
[9]
  growth: 103%

## N#C/C(=C\c1ccc(-c2ccc(Br)cc2)o1)c1nc(-c2cccs2)cs1
[1]
  growth: 90.4%
[2]
  growth: 92.8%
[10]
  growth: 95.6%
[4]
  growth: 96.3%
[5]
  growth: 111%
[6]
  growth: 88.1%
[7]
  growth: 110%
[8]
  growth: 108%
[9]
  growth: 95%

## Nc1nc2c(c(=O)[nH]1)C(c1ccc3c(c1)OCO3)C=C(C(=O)O)N2 (centres undefined)
[1]
  growth: 103%
[2]
  growth: 129%
[10]
  growth: 114%
[4]
  growth: 103%
[5]
  growth: 118%
[6]
  growth: 111%
[7]
  growth: 123%
[8]
  growth: 106%

## N#C/C(=C\c1ccc(-c2ccc(Br)cc2)o1)c1nc(-c2ccco2)cs1
[1]
  growth: 95.6%
[2]
  growth: 61.4%
[10]
  growth: 63.4%
[4]
  growth: -6.53% (active)
[5]
  growth: 91%
[6]
  growth: 60.9%
[7]
  growth: 106%
[8]
  growth: 100%
[9]
  growth: 99.8%

## C=C(C)[C@@H]1CC[C@]2(C(=O)O)CC[C@]3(C)[C@H](CC[C@@H]4[C@@]5(C)C/C(=C/c6cccc(I)c6)C(=O)C(C)(C)[C@@H]5CC[C@]43C)[C@@H]12
[1]
  growth: 24%
[2]
  growth: 9.91% (active)
[3]
  growth: 20.5%
[4]
  growth: 3.26% (active)
[6]
  growth: 47.6%
[7]
  growth: 5.15% (active)
[8]
  growth: 43.9%
[9]
  growth: 31.5%

## CCN(CC)C(=O)CCCCCn1c2ccccc2c2c3c(c4c5ccccc5[nH]c4c21)C(=O)N(O)C3=O
[1]
  growth: 5.8% (active)
[2]
  growth: 16.1%
[3]
  growth: 20.8%
[4]
  growth: 56.6%
[6]
  growth: 27.6%
[7]
  growth: 46.5%
[8]
  growth: 71.1%
[9]
  growth: 12.7%

## C=COCCCCCCCCCCCCCCCCCC
[1]
  growth: 94.6%
[2]
  growth: 115%
[10]
  growth: 106%
[4]
  growth: 109%
[5]
  growth: 103%
[6]
  growth: 118%
[7]
  growth: 92.6%
[8]
  growth: 89.3%
[9]
  growth: 98.9%

## CC(C)(C)c1nc(-c2ccc(O)c(O)c2)cs1
[1]
  growth: 26.9%
[2]
  growth: 39.2%
[10]
  growth: 91%
[4]
  growth: 76.2%
[5]
  growth: 90.6%
[6]
  growth: 43.8%
[7]
  growth: 61.2%
[8]
  growth: 85.9%
[9]
  growth: 35.5%

## O=S(=O)(NCCNc1cc(-c2cn(-c3ccccc3)nc2-c2cccc(O)c2)ccn1)c1ccc(C(F)(F)F)cc1
[1]
  growth: -23.1% (active)
[2]
  growth: 18.5%
[10]
  growth: 62.7%
[4]
  growth: 39%
[5]
  growth: 54%
[6]
  growth: 43.3%
[7]
  growth: 49.2%
[8]
  growth: 48.6%
[9]
  growth: 43.4%

## CC(=O)O[C@H]1CC[C@]2(C)[C@H]3C(=O)C=C4[C@@H]5C[C@](C)(C(=O)N6CCCNCC6)CC[C@]5(C)CC[C@@]4(C)[C@]3(C)CC[C@H]2C1(C)C
[1]
  growth: -17.3% (active)
[2]
  growth: -32.3% (active)
[3]
  growth: -24.6% (active)
[4]
  growth: -5.14% (active)
[6]
  growth: -80.5% (active)
[7]
  growth: -86.4% (active)
[8]
  growth: 96.2%
[9]
  growth: -41.6% (active)

## Cc1ccccc1-c1nc(C(Cl)Cl)nc2cc(-c3ccccc3)nn12
[1]
  growth: 50.2%
[2]
  growth: 61.6%
[3]
  growth: 86.9%
[4]
  growth: 77.5%
[6]
  growth: 59.9%
[7]
  growth: 28.3%
[8]
  growth: 70%
[9]
  growth: 65.3%

## CCOc1ccc(NC(=O)c2ccccc2-c2ccccc2C(=O)O)cc1
[1]
  growth: 89.7%
[2]
  growth: 101%
[3]
  growth: 111%
[5]
  growth: 109%
[6]
  growth: 110%
[7]
  growth: 110%
[8]
  growth: 103%
[9]
  growth: 108%
